# Measured values: PubChem BioAssay (EPA / NIEHS)
# Active and inactive are the calls of the source. The calls were made as follows: active = hit-call score of the fitted dose curve at least 0.9, where 1 is the maximum; inactive = score below 0.9.
# Assays:
# Details in all cases: mRNA level, 48 h; actives raise or lower the signal
# [1] = read-out: Potassium channel subfamily K member 1 (KCNK1), KCNK1 (gene 3775); experiment: LTEA_HepaRG_KCNK1: Life Technologies and Expression Analysis (LTEA) Assay for Potassium channel subfamily K member 1 (KCNK1) using HepaRG (AID 2283511)
# Summary of the method: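 Differentiated HepaRG cells, 48 h exposure in serum-free induction medium with 0.5% DMSO; 8 concentrations, half-log from 100 uM, duplicate. KCNK1 mRNA by qRT-PCR, normalized to ACTB, GAPDH, POLR2A; bidirectional fit vs DMSO.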
# [2] = read-out: JUN Transcription Factor, JUN (gene 3725); experiment: LTEA_HepaRG_JUN: Life Technologies and Expression Analysis (LTEA) Assay for JUN Transcription Factor using HepaRG (AID 2283513)
# Summary of the method: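 Cells plated 48 h, medium switched to serum-free induction medium, then dosed 48 h (100 uM top, half-log dilutions, 0.5% DMSO). RNA isolated; JUN measured by qRT-PCR against three housekeeping genes; gain or loss fitted relative to DMSO.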
# [3] = read-out: Lipase C (LIPC), LIPC (gene 3990); experiment: LTEA_HepaRG_LIPC: Life Technologies and Expression Analysis (LTEA) Assay for Lipase C (LIPC) using HepaRG (AID 2283514)
# Summary of the method: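 HepaRG cells, 48 h after plating, treated in duplicate for 48 h in serum-free induction medium over 8 half-log concentrations from 100 uM, 0.5% DMSO. LIPC mRNA by TaqMan qRT-PCR normalized to ACTB/GAPDH/POLR2A; bidirectional fit versus DMSO.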
# [4] = read-out: Lipoprotein lipase (LPL), LPL (gene 4023); experiment: LTEA_HepaRG_LPL: Life Technologies and Expression Analysis (LTEA) Assay for Lipoprotein lipase (LPL) using HepaRG (AID 2283515)
# Summary of the method: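 Differentiated HepaRG cells, plated 48 h, then exposed 48 h in serum-free induction medium to 8 concentrations (top 100 uM, half-log steps) in 0.5% DMSO, duplicate. LPL mRNA measured by qRT-PCR, normalized to ACTB, GAPDH and POLR2A.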
# [5] = read-out: MicroRNA 122 (MIR122), gene 406906; experiment: LTEA_HepaRG_MIR122: Life Technologies and Expression Analysis (LTEA) Assay for MicroRNA 122 (MIR122) using HepaRG (AID 2283516); also: the transcript read is the microRNA miR-122
# Summary of the method: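 HepaRG plated 48 h, switched to serum-free induction medium, then treated in duplicate for 48 h (100 uM top, half-log steps, 0.5% DMSO vehicle). RNA isolated, qRT-PCR performed, concentration-response fitted both directions relative to DMSO.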
# [6] = read-out: matrix metalloproteinase-10 (MMP10), MMP10 (gene 4319); experiment: LTEA_HepaRG_MMP10: Life Technologies and Expression Analysis (LTEA) Assay for matrix metalloproteinase-10 (MMP10) using HepaRG (AID 2283517)
# Summary of the method: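 Differentiated HepaRG cells in serum-free induction medium exposed 48 h in duplicate to 8-point half-log series up to 100 uM in 0.5% DMSO. mRNA quantified by qRT-PCR, normalised to ACTB, GAPDH, POLR2A; bidirectional fit versus DMSO.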
# [7] = read-out: matrix metalloproteinase-3 (MMP3), MMP3 (gene 4314); experiment: LTEA_HepaRG_MMP3: Life Technologies and Expression Analysis (LTEA) Assay for matrix metalloproteinase-3 (MMP3) using HepaRG (AID 2283519)
# Summary of the method: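 HepaRG cells (~100,000/well) in serum-free induction medium were dosed in duplicate for 48 h with an 8-point half-log series from 100 uM, 0.5% DMSO. MMP3 mRNA was quantified by Fluidigm TaqMan qRT-PCR, normalized to three housekeeping genes.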
# [8] = read-out: Paternally Expressed 10 (PEG10), PEG10 (gene 23089); experiment: LTEA_HepaRG_PEG10: Life Technologies and Expression Analysis (LTEA) Assay for Paternally Expressed 10 (PEG10) using HepaRG (AID 2283520)
# Summary of the method: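 HepaRG, 48 h post-plating → serum-free induction medium → 48 h chemical exposure (duplicate, 8-pt, max 100 uM, half-log, 0.5% DMSO) → lysis in RLT → TaqMan qRT-PCR for PEG10, ACTB/GAPDH/POLR2A normalisation.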
# [9] = read-out: Nuclear factor NF-kappa-B p105 subunit (Homo sapiens) (UniProt P19838); experiment: LTEA_HepaRG_NFKB1: Life Technologies and Expression Analysis (LTEA) Assay for Nuclear Factor Kappa B Subunit 1 (NFKB1) using HepaRG (AID 2283521)
# Summary of the method: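 NFKB1 transcript was measured by TaqMan qRT-PCR on Fluidigm arrays, normalised to three housekeeping genes and fitted in both directions against 0.5% DMSO. HepaRG cells were dosed in duplicate for 48 h in serum-free induction medium, eight half-log steps from 100 uM.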
# [10] = read-out: Protein phosphatase 2A (PPP2R4), PTPA (gene 5524); experiment: LTEA_HepaRG_PPP2R4: Life Technologies and Expression Analysis (LTEA) Assay for Protein phosphatase 2A (PPP2R4) using HepaRG (AID 2283522)
# Summary of the method: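 Readout is PPP2R4 transcript level by microfluidic qRT-PCR after 48 h chemical treatment of human HepaRG liver cells. Concentrations spanned 100 uM downward in half-log steps; gain or loss of signal was fitted relative to DMSO.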
# [11] = read-out: Phosphatase and tensin (PTEN), PTEN (gene 5728); experiment: LTEA_HepaRG_PTEN: Life Technologies and Expression Analysis (LTEA) Assay for Phosphatase and tensin (PTEN) using HepaRG (AID 2283523)
# Summary of the method: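 HepaRG cells, 48 h after plating, exposed in duplicate for 48 h in serum-free induction medium to 8 half-log concentrations up to 100 uM (0.5% DMSO). PTEN mRNA by qRT-PCR, normalized to ACTB, GAPDH, POLR2A; bidirectional fit versus DMSO.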
# [12] = read-out: solute carrier (SLC22A1), SLC22A1 (gene 6580); experiment: LTEA_HepaRG_SLC22A1: Life Technologies and Expression Analysis (LTEA) Assay for solute carrier (SLC22A1) using HepaRG (AID 2283524)
# Summary of the method: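 Differentiated human HepaRG cells in serum-free induction medium, exposed 48 h in duplicate to 8-point half-log series from 100 µM top in 0.5% DMSO. SLC22A1 mRNA by TaqMan qRT-PCR normalized to ACTB, GAPDH, POLR2A; bidirectional fit versus DMSO.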
# [13] = read-out: Pyruvate Dehydrogenase Kinase 4 (PDK4), PDK4 (gene 5166); experiment: LTEA_HepaRG_PDK4: Life Technologies and Expression Analysis (LTEA) Assay for Pyruvate Dehydrogenase Kinase 4 (PDK4) using HepaRG (AID 2283525)
# Summary of the method: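 HepaRG cells plated 48 h, then switched to serum-free induction medium and exposed in duplicate for 48 h to 8 half-log concentrations from 100 uM in 0.5% DMSO. PDK4 mRNA measured by qRT-PCR, normalized to ACTB, GAPDH and POLR2A; bidirectional fit versus DMSO.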
# [14] = read-out: NAD(P)H dehydrogenase [quinone] 1 (NQO1), NQO1 (gene 1728); experiment: LTEA_HepaRG_NQO1: Life Technologies and Expression Analysis (LTEA) Assay for NAD(P)H dehydrogenase [quinone] 1 (NQO1) using HepaRG (AID 2283526)
# Summary of the method: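 HepaRG, 48 h post-plating → serum-free induction medium → test chemical 48 h (duplicate, 100 uM top, half-log x8, 0.5% DMSO) → RNA isolation → qRT-PCR, ACTB/GAPDH/POLR2A normalization; bidirectional curve fit vs DMSO baseline.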
# [15] = read-out: succinate dehydrogenase complex iron sulfur subunit B (SDHB), SDHB (gene 6390); experiment: LTEA_HepaRG_SDHB: Life Technologies and Expression Analysis (LTEA) Assay for succinate dehydrogenase complex iron sulfur subunit B (SDHB) using HepaRG (AID 2283528)
# Summary of the method: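 SDHB transcript level read by TaqMan qRT-PCR, housekeeping-normalised (ACTB, GAPDH, POLR2A), after 48 h chemical treatment of plated HepaRG cells; eight concentrations top 100 uM, half-log steps, 0.5% DMSO, duplicates; fitted both directions against DMSO.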
# [16] = read-out: Signal transducer and activator of transcription 3 (Homo sapiens) (UniProt P40763); experiment: LTEA_HepaRG_STAT3: Life Technologies and Expression Analysis (LTEA) Assay for Signal transducer and activator of transcription (STAT3) using HepaRG (AID 2283529)
# Summary of the method: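 Differentiated HepaRG cells, serum-free induction medium, dosed 48 h in duplicate, 8 half-log concentrations from 100 uM in 0.5% DMSO. STAT3 mRNA by qRT-PCR, normalised to ACTB, GAPDH, POLR2A; bidirectional fit versus DMSO.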
# [17] = read-out: solute carrier (SLCO1B1), SLCO1B1 (gene 10599); experiment: LTEA_HepaRG_SLCO1B1: Life Technologies and Expression Analysis (LTEA) Assay for solute carrier (SLCO1B1) using HepaRG (AID 2283530)
# Summary of the method: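 SLCO1B1 transcript read by qRT-PCR (Fluidigm arrays), normalized to three housekeeping genes, after 48 h chemical exposure of HepaRG cells; bidirectional concentration-response fitting versus 0.5% DMSO baseline. Eight-point half-log series, maximum 100 uM.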
# [18] = read-out: Nuclear factor erythroid 2-related factor 2 (Homo sapiens) (UniProt Q16236); experiment: LTEA_HepaRG_NFE2L2: Life Technologies and Expression Analysis (LTEA) Assay for Nuclear factor erythroid 2-related factor 2 (NFE2L2) Transcription Factor using HepaRG (AID 2283527)
# Summary of the method: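 Differentiated human HepaRG cells, serum-free induction medium, exposed 48 h in duplicate to eight half-log concentrations up to 100 uM in 0.5% DMSO. NFE2L2 mRNA by Fluidigm TaqMan qRT-PCR, normalised to ACTB, GAPDH, POLR2A; bidirectional change versus DMSO.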
# MYC, MYC (gene 4609) = experiment: LTEA_HepaRG_MYC: Life Technologies and Expression Analysis (LTEA) Assay for MYC using HepaRG (AID 2283518)
# Summary of the method: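 qRT-PCR read-out of MYC transcript (Fluidigm TaqMan, housekeeping-normalized) after 48 h chemical exposure of HepaRG cells; eight concentrations, top 100 uM, half-log steps. Bidirectional curve fitting against 0.5% DMSO vehicle baseline.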
# Signal transducer and activator of transcription 3 (Homo sapiens), sequence (P40763 whole entry, looked up): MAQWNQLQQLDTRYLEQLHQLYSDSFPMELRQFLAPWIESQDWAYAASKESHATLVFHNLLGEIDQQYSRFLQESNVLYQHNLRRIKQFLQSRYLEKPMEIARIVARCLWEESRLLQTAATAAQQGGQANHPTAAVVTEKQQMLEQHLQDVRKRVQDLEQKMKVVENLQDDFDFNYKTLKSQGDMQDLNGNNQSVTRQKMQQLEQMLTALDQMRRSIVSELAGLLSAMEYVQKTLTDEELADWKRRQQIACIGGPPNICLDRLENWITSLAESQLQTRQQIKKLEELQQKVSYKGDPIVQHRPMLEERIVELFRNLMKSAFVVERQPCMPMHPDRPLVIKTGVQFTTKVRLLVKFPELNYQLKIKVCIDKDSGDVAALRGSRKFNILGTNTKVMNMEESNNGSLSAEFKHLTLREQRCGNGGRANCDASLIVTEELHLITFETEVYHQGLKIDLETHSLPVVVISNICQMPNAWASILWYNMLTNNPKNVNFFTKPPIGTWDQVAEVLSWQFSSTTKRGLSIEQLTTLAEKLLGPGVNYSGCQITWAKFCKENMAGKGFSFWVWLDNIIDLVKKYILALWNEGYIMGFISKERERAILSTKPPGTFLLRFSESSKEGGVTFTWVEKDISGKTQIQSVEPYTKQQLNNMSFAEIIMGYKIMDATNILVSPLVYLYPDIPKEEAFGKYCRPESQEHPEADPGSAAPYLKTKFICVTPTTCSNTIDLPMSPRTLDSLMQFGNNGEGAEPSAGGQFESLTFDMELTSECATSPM
# Nuclear factor NF-kappa-B p105 subunit (Homo sapiens), sequence (P19838 whole entry, looked up): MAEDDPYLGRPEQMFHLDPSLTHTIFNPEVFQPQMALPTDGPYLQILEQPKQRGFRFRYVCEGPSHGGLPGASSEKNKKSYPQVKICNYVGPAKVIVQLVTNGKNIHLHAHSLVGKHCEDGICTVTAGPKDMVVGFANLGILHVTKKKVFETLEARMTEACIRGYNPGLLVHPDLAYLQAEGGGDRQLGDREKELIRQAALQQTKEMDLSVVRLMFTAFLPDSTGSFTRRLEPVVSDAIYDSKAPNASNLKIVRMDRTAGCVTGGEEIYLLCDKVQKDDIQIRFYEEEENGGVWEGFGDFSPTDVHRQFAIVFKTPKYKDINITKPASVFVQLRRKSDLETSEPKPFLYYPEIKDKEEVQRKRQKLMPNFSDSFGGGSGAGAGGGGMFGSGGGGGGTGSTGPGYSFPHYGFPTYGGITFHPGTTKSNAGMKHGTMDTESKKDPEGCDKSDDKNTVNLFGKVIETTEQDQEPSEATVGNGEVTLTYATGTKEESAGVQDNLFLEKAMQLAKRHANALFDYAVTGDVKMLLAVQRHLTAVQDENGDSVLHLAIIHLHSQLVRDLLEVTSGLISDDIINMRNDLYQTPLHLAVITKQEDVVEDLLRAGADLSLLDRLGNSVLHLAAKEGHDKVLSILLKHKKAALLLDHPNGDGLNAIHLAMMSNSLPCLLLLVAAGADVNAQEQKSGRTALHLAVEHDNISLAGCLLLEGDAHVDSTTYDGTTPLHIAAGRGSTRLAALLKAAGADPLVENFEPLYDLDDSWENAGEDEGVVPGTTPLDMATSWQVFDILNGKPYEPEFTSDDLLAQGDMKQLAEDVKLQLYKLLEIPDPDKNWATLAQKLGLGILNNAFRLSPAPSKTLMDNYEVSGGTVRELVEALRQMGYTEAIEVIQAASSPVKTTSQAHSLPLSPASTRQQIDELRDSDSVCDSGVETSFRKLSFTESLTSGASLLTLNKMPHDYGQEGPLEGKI
# Nuclear factor erythroid 2-related factor 2 (Homo sapiens), sequence (Q16236 whole entry, looked up): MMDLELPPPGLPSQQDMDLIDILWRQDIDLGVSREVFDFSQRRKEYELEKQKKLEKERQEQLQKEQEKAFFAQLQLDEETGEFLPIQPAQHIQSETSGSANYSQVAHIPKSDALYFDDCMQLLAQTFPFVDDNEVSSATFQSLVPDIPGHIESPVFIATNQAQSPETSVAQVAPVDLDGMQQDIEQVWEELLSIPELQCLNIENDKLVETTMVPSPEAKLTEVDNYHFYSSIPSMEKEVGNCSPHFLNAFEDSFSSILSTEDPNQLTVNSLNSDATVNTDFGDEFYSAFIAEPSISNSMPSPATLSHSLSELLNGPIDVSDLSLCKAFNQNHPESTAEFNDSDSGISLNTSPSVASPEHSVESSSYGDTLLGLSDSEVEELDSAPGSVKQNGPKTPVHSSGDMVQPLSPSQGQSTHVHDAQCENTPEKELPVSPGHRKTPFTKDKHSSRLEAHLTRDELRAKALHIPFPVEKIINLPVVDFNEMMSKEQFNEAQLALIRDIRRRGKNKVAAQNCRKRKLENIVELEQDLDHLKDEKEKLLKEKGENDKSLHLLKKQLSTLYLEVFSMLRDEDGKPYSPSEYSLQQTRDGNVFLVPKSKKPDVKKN
structure (smiles),measurement,setting,value
CC(C)(C)c1cc(O)c(C(C)(C)C)cc1O,outcome,[1],inactive
same,outcome,[2],inactive
same,AC50,[3],79.7 µM (active)
same,outcome,[4],inactive
same,AC50,[5],79.8 µM (active)
same,AC50,[6],93.6 µM (active)
same,AC50,[7],50 µM (active)
same,AC50,[8],32.5 µM (active)
same,outcome,[9],inactive
same,outcome,[10],inactive
same,AC50,[11],87.6 µM (active)
same,AC50,[12],76.8 µM (active)
same,outcome,[13],inactive
same,AC50,[14],80.6 µM (active)
same,outcome,[15],inactive
same,outcome,[16],inactive
same,AC50,[17],79.1 µM (active)
COc1ccc(C)cc1N,outcome,[1],inactive
same,outcome,[2],inactive
same,outcome,[3],inactive
same,outcome,[4],inactive
same,outcome,[5],inactive
same,outcome,[6],inactive
same,outcome,[7],inactive
same,outcome,[8],inactive
same,outcome,[9],inactive
same,outcome,[10],inactive
same,outcome,[12],inactive
same,outcome,[13],inactive
same,outcome,[14],inactive
same,outcome,[15],inactive
same,outcome,[16],inactive
same,outcome,[17],inactive
Cc1nc(C)nc(N2C[C@@H](C)N(c3ccnc([C@@H](C)O)n3)[C@@H](C)C2)n1,outcome,[1],inactive
same,outcome,[2],inactive
same,outcome,[4],inactive
same,outcome,[5],inactive
same,outcome,[6],inactive
same,AC50,[7],25 µM (active)
same,outcome,[8],inactive
same,outcome,[9],inactive
same,outcome,[10],inactive
same,outcome,[13],inactive
same,outcome,[14],inactive
same,outcome,[15],inactive
same,outcome,[16],inactive
same,outcome,[17],inactive
CC=Cc1ccc(O)c(OC)c1,outcome,[1],inactive
same,outcome,[2],inactive
same,outcome,[3],inactive
same,outcome,[4],inactive
same,outcome,[5],inactive
same,outcome,[6],inactive
same,outcome,[7],inactive
same,outcome,[8],inactive
same,outcome,[10],inactive
same,outcome,[11],inactive
same,outcome,[12],inactive
same,outcome,[13],inactive
same,outcome,[14],inactive
same,outcome,[18],inactive
same,outcome,[15],inactive
same,outcome,[16],inactive
same,outcome,[17],inactive
NS(=O)(=O)c1cc2c(cc1Cl)NCNS2(=O)=O,outcome,[1],inactive
same,outcome,[2],inactive
same,outcome,[3],inactive
same,outcome,[4],inactive
same,outcome,[5],inactive
same,outcome,[6],inactive
same,outcome,[7],inactive
same,outcome,[8],inactive
same,outcome,[10],inactive
same,outcome,[11],inactive
same,outcome,[12],inactive
same,outcome,[13],inactive
same,outcome,[14],inactive
same,outcome,[18],inactive
same,outcome,[15],inactive
same,outcome,[16],inactive
same,outcome,[17],inactive
CCCc1cc(=O)[nH]c(=S)[nH]1,outcome,[1],inactive
same,outcome,[2],inactive
same,outcome,[3],inactive
same,outcome,[4],inactive
same,outcome,[5],inactive
same,outcome,[6],inactive
same,outcome,"MYC, MYC (gene 4609)",inactive
same,outcome,[7],inactive
same,outcome,[8],inactive
same,outcome,[10],inactive
same,outcome,[12],inactive
same,outcome,[13],inactive
same,outcome,[14],inactive
same,outcome,[15],inactive
same,outcome,[16],inactive
same,outcome,[17],inactive
CCOC(=O)CCC(=O)OCC,outcome,[1],inactive
same,outcome,[2],inactive
same,outcome,[3],inactive
same,AC50,[4],85 µM (active)
same,outcome,[5],inactive
same,outcome,[6],inactive
same,outcome,[7],inactive
same,outcome,[8],inactive
same,outcome,[10],inactive
same,AC50,[11],81.2 µM (active)
same,outcome,[12],inactive
same,outcome,[13],inactive
same,outcome,[14],inactive
same,outcome,[15],inactive
same,outcome,[16],inactive
same,outcome,[17],inactive
CNCc1cc(F)ccc1Oc1ccc(Cl)c(Cl)c1,AC50,[2],80.5 µM (active)
same,outcome,[3],inactive
same,outcome,[4],inactive
same,AC50,[5],81.8 µM (active)
same,AC50,[6],91.2 µM (active)
same,AC50,"MYC, MYC (gene 4609)",78.9 µM (active)
same,AC50,[7],50 µM (active)
same,AC50,[8],0.689 µM (active)
same,AC50,[9],86.3 µM (active)
same,AC50,[10],50 µM (active)
same,outcome,[11],inactive
same,AC50,[12],86.5 µM (active)
same,outcome,[13],inactive
same,outcome,[14],inactive
same,outcome,[15],inactive
same,outcome,[16],inactive
same,AC50,[17],82.6 µM (active)
